# CtBP-E1A blk: inhibitors of CtBP/E1A interaction; actives 0.49% (n = 340,000); activity change, % (test concentration not listed); AlphaScreen GST-E1A/His-CtBP binding, 1536-well; active compounds read low; in the data active means activity change below about -65%; inconclusive means mostly about -30% to -63%
#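 AlphaScreen with 125 nM GST-E1A and 125 nM His-CtBP (5X stocks) in Tris pH 8.0, 300 mM NaCl, BSA, Tween 20, TCEP. Compounds preincubated 2 h at 37 deg C, then glutathione donor/nickel acceptor beads added for 1 h at 37 deg C in dark.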
# TDP1 cell noCPT: qHTS for Inhibitors of human tyrosyl-DNA phosphodiesterase 1 (TDP1): qHTS in cells in absence of CPT; Potency, µM (doses to about 46.2 µM), actives largely listed as inhibitors; actives 15% (n = 420,000); DT40 Tdp1-/- hTDP1 cells, no CPT, ATP luminescence, 48 h; further: nearly all actives have a fitted effect of over 55% in size
#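 A cellular qHTS used chicken DT40 cells lacking endogenous Tdp1 but carrying stably transfected human TDP1. Compounds were applied without camptothecin, and cell growth kinetics were judged by ATP-dependent luminescence after ≥48 hr.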
# IL-1B inflam inh: inflammasome signaling inhibition, IL-1 beta readout | THP-1 LPS/ATP IL-1B secretion, AlphaLISA, 16 h; active compounds read low | activity change, % at 57.5 µM | actives 4.7% (n = 360,000); in the data active means activity change below about -50%; inconclusive means mostly about -30% to -49%
#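 THP-1 cells pretreated 1 hr with compounds (up to 57.5 uM final), then stimulated with LPS (250 ng/mL final) plus ATP (1.25 mM final); secreted IL-1B measured by AlphaLISA after 16 hr, decreased signal indicating inhibition.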
# DT40 TDP1 CPT: DT40-hTDP1 cell growth loss with CPT; chicken DT40 Tdp1-/-;hTDP1 cells + 20 nM CPT, ATP luminescence, 48 h; Potency, µM (top dose mostly 46.2 µM), usual class: inhibitors; actives 12% (n = 420,000); further: nearly all actives have a fitted effect of over 55% in size
#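 Chicken DT40 Tdp1-/- cells stably complemented with human TDP1 were seeded at 400 cells/well in medium containing 20 nM camptothecin, exposed to pin-transferred compounds, and grown at 37 °C for at least 48 hr. Viability was read as ATP luminescence.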
# Six1-Eya2 blk: Six1/Eya2 interaction inhibition. Q15475+O00167. activity change, % (test concentration not listed). actives 0.56% (n = 360,000). AlphaScreen GST-Six1/His-Eya2 binding, biochemical; active compounds read low; in the data active means activity change below about -65%; inconclusive means mostly about -30% to -63%
#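 Six1/Eya2 binding was read as AlphaScreen signal after compounds were pinned into GST-Six1 plus His-tagged Eya2 (5X stock 250/500 nM) in pH 8.0 Tris/NaCl/TCEP buffer, beads added, then incubated 1 h, 37 C, dark.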
# TDP1 inh: blocks human tyrosyl-DNA phosphodiesterase 1. recombinant TDP1, AlphaScreen DNA substrate cleavage. AID 485290. actives 0.28% (n = 350,000). Q9NUW8. Potency, µM (highest dose often 130 µM), hits mostly inhibitors; further: nearly all actives have a fitted effect of over 40% in size
# Target sequence (Q9NUW8 whole entry, looked up): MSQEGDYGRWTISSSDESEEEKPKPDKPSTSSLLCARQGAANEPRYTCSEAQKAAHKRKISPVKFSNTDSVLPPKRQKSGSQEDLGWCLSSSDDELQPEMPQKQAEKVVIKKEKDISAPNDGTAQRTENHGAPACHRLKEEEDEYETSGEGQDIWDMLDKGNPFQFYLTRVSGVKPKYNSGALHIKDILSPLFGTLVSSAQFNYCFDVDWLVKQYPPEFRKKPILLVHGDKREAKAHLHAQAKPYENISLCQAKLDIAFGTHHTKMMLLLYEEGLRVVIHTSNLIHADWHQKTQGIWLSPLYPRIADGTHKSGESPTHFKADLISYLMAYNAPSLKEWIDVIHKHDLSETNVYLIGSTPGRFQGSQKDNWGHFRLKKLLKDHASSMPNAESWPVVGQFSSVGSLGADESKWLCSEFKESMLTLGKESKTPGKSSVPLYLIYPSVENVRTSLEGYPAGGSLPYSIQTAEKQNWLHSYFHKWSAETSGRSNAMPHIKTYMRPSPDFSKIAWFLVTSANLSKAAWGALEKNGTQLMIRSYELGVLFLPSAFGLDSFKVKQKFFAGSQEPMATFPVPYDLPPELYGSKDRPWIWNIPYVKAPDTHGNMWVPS
#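 Recombinant E. coli-expressed Tdp1 (1 nM) preincubated with compound 15 min at RT, then 5'-biotin/3'-phosphotyrosine-FITC DNA substrate (15 nM) added for 5 min. AlphaScreen beads (10 ug/ml) added, 10 min RT; tyrosine-FITC cleavage read as signal loss.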
# Hits are given with their value; – = inactive; ? = inconclusive; · = not tested or not shown; [ ] = remark or other dose. Only some compounds are listed: those with a hit (about 18% of all), similar ones and a draw of the others. Unless noted, the call rests on the fitted dose curve; in most records, active means well fitted curve in the direction sought with a large enough effect; inconclusive means small, poorly fitted or top-dose-only effect, or another doubt; inactive means no such curve, though single readings can be large; an effect the other way counts as inactive or inconclusive.
SMILES,CtBP-E1A blk,TDP1 cell noCPT,IL-1B inflam inh,DT40 TDP1 CPT,Six1-Eya2 blk,TDP1 inh
CC(NC(=O)CCSc1nc(-c2ccco2)cc(C(F)(F)F)n1)c1ccccc1 (configuration not stated),–,?,–,13µM,–,–
CC(C)C[C@H]1CN([C@@H](Cc2ccccc2)CN2CCC[C@@H]2CN2C(=O)C(=O)NC[C@@H]2Cc2ccccc2)C(=O)C(=O)N1CC1CCCCC1,–,16µM,-59,21µM,–,·
CN(C)c1ccc(N/C=C/C(=O)c2ccco2)cc1,?,?,?,21µM,?,–
Nc1ccc(C(=O)C(=O)c2ccc(N)cc2)cc1,·,–,–,–,–,–
Cc1noc(/C=C/c2ccccc2F)c1S(=O)(=O)N1CCC(C(=O)NCc2ccco2)CC1,·,?,·,?,·,–
COc1cccc(C(=O)N2c3ccccc3Sc3ccccc32)c1,–,16µM,–,12µM,–,–
CCCCn1c(N)c(N(CCOC)C(=O)COC(=O)COc2cc(C)c(Cl)cc2C(C)C)c(=O)[nH]c1=O,–,–,-98,–,–,–
CCc1ccc2c(c1)C(c1ccc([N+](=O)[O-])cc1)=NNC(c1ccc(F)cc1)=N2,–,?,-53,21µM,–,–
Cc1ccc(C(=O)O/N=C(\N)Cc2ccc([N+](=O)[O-])cc2)c(Cl)c1,·,23.1µM,?,?,–,·
CCN1CCN(c2ncc(C(=O)Nc3cc(Cl)c(OC)cc3OC)c3ccccc23)CC1,–,21µM,–,?,–,–
Cc1nn(Cc2ccccc2)c(C)c1NC(=O)CSc1nc2sc3c(c2c(=O)n1C)CCC3,–,18µM,–,?,–,·
Cn1c(=O)c2c(-c3ccccc3)n3c(c2n(C)c1=O)C(c1ccc([N+](=O)[O-])cc1)Nc1ccccc1-3 (configuration not stated),·,14.6µM,·,16.4µM,·,–
CCN(CC)CCN(C(=O)c1ccc2c(c1)OCCO2)c1nc2ccc(C)cc2s1,–,–,-51,?,–,–
C/C(=N/Nc1nc(-c2ccccc2)cc(-c2ccc(F)cc2)n1)c1cccc(N)c1,–,?,-61.0,?,–,–
COc1cccc(CNC(=O)CCc2c(C)nc3c(c(C)nn3-c3ccc(C)c(C)c3)c2C)c1,·,20.6µM,·,20.6µM,·,–
CCCN1CCN(CCCNC(=O)c2ccc3c(c2)sc2nc(-c4ccc(C)cc4)cn23)CC1,·,1.2µM,·,1.3µM,·,–
CC(C)CCNC(=O)C1CC2Cn3c(nc4cc(Cl)c(Cl)cc43)C2N1C (configuration not stated),–,23.1µM,–,?,–,·
COc1ccc(C2Sc3ccccc3N(CCN(C)C)C(=O)C2OC(C)=O)cc1 (configuration not stated),·,–,·,?,·,–
Cc1cc(=O)oc2cc(NC(=O)C(C)Oc3cccc(Cl)c3)ccc12 (configuration not stated),–,?,–,?,–,–
CCCNC(=O)Cn1sc2nc(C)cc(C)c2c1=O,–,4.1µM,?,3.7µM,–,–
CC(=O)Nc1cc(C(=O)N2CCCC2)ccc1Sc1ccc(C)cc1,–,?,–,?,–,–
CCNC(=S)Nc1nc2c(cc1C(=O)OCC)CCCC2,–,?,–,?,–,–
COc1cc(NC(=O)CCNS(=O)(=O)c2cc(Br)cnc2N)cc(OC)c1,–,–,–,–,–,–
Cc1noc(C)c1S(=O)(=O)N1CCCC(C(=O)Nc2ccc(Cl)cn2)C1 (configuration not stated),–,?,–,?,–,–
Cc1ccccc1NC(=O)CN1CCN(C)CC1,–,–,–,–,–,·
SMILES,CtBP-E1A blk,TDP1 cell noCPT,IL-1B inflam inh,DT40 TDP1 CPT,Six1-Eya2 blk,TDP1 inh
COc1cccc(/C=N/NC(=O)c2[nH]c(C)c(C(=O)N/N=C/c3cccc(OC)c3O)c2C)c1O,–,3.3µM,–,5.2µM,-92,–
CSCC[C@@H]1NC(=O)C/C=C\[C@@H](C)COC(=O)[C@@H](CCSC)NC(=O)C/C=C\[C@@H](C)COC1=O,·,·,·,·,·,–[21 µM]
Cc1ccc2nc(SCC(=O)c3ccc(Cl)cc3)nc(=O)n2c1,–,?,–,?,–,–
CCOC(=O)C1(Cc2cccc(OC)c2)CCCN(C(=O)c2ccccc2C)C1 (configuration not stated),–,16µM,–,?,–,–
COC(=O)C1C(c2ccc(OC)cc2)Nc2nnc(C(F)(F)F)n2C1(C)O (configuration not stated),–,–,–,–,–,–
O=S(=O)(c1ccc(F)cc1)N1CCC(Oc2cccc(C(F)(F)F)c2)CC1,·,?,·,?,·,–
Cc1ccc(CN2CCc3c(OCC(=O)Nc4cccc(C)c4C)cccc3C2=O)cc1,·,·,·,·,·,–
Fc1ccc(-c2cc(C(F)(F)F)nc(NCc3ccccc3)n2)cc1,·,?,·,?,·,–
Cc1ccc(C(=O)OCC(=O)Nc2cc(S(C)(=O)=O)ccc2Cl)cc1S(=O)(=O)N1CCCCC1,–,–,–,–,–,–
Cc1cc(C)c(C)c(S(=O)(=O)N2CCN(C(=O)c3ccncc3)CC2)c1C,–,–,–,?,–,–
COCCNC(=O)c1cc(C)ccc1C,–,–,–,–,–,–
CC(C)CCCCCCCCCCCCC(=O)NCC(=O)NC1C(O)C(O)C(Nc2ncnc3nc[nH]c23)OC1C(O)CO (configuration not stated),–,0.184µM,-99.7,0.146µM,–,·
CN(C)c1ccc(/C=C/N2C=CCc3c2ccc2ccccc32)cc1,·,0.0891µM,·,0.0794µM,·,·
Cc1ccc(-n2c(SCC(=O)Nc3ccc(Cl)cc3)nc(O)cc2=O)cc1,–,–,–,–,–,–
O=C(C[n+]1ccccc1)N1c2ccccc2Sc2ccccc21,–,?,–,?,–,–
O=C(Nc1ccccc1N1CCCC1)c1cccc(-c2cc3ccccc3oc2=O)c1,–,21µM,–,?,–,–
Cc1cccc(NS(=O)(=O)c2cccc3nonc23)c1,–,–,–,–,–,–
Cc1c(Cl)cccc1NC(=O)CSc1nc(=O)[nH]c2c1CCCC2,·,20.6µM,·,20.6µM,·,–
COc1ccc2c(c1)c(CC(=O)Nc1nnc(C3CC3)s1)c(C)n2C(=O)c1ccc(Cl)cc1,–,8.2µM,–,14.6µM,–,–
CCOCCCNC(=O)C(c1ccccc1)N(Cc1cccs1)C(=O)c1ccc(NC(C)=O)cc1 (configuration not stated),·,16µM,·,?,·,–
Cc1cc(Nc2ccc(C(C)C)cc2)nc(-n2nc(C)cc2C)n1,·,0.82µM,·,0.581µM,·,–
CCCCCCc1cc2cc(C(=O)Nc3ccc(OC)cc3)c(=O)oc2cc1O,–,5.8µM,–,7.31µM,–,–
